Source: PubChem BioAssay AID623997 (National Center for Advancing Translational Sciences (NCATS), 2012)
Records with an inconclusive call do not appear. Unmarked numbers belong to inactive results. Activity calls are given as the source filed them. How the calls were made is not given here.

Experiment: qHTS Assay for Inhibitors of Influenza NS1 Protein Function: Mammalian Cell Viability
Settings: NS1 counter-screen; at 100 µM (top of the series)
From the text: Influenza is a world-wide public health problem and emerging forms of the virus have the potential to cause a pandemic of equal or greater magnitude to the outbreaks recorded in 1918, 1957 or 1968. Vaccine development is proceeding and there also exist two classes of anti-influenza compounds. However these therapeutic modalities are neither fully effective nor widely enough available to fulfill global needs. In addition their potential usefulness against newly emergent strains is not known. Efforts are needed to develop novel agents against influenza virus, including broad-spectrum agents. Identification of small molecules that inhibit NS1 function either directly or by interfering with specific cellular pathways may be a key to increasing our defense against the virus.
We have miniaturized and optimized a cell based assay in which NS1 from influenza A is expressed in the budding yeast S. cerevisiae. NS1 is a multi-functional protein that counters the host innate immune response and facilitates viral versus cellular gene expression. Expression of NS1 causes a pronounced slow growth phenotype in yeast due to its intrinsic molecular activities. Small molecules that suppress the slow growth phenotype can be identified by a straightforward growth recovery assay using optical density (OD) as the measurement. The same yeast strain not expressing NS1 was used as positive control in the yeast growth recovery assay.
Hits resulting from this primary screen and other follow-up screens, were tested in four concentrations for this mammalian cell viability assay, using MDCK cells.
NIH Chemical Genomics Center [NCGC]
NIH Molecular Libraries Probe Centers Network [MLPCN]
Assay Submitter (PI): Daniel Engel, University of Virgina
Opaque-walled 96-well plates were seeded with […] MDCK cells per well in 100 uL medium and incubated overnight at 37 deg C. The compound was added to triplicate wells for each concentration tested and incubated for 48 h at 37 deg C. The plate was equilibrated for 30 min at room temperature and 100 uL CellTiter Glo reagent (Promega) added according to the manufacturer's protocol. The plate was shaken for 2 min and then incubated for 10 min at room temperature. Luminescence was recorded in an LMAX 384 reader (Molecular Devices) with integration time of 1 s.
COc1cc(-c2ccnc3c2c(C)nn3-c2ccc(C(F)(F)F)cc2)ccc1O gave a viability of 118%. Work on Cc1nn(-c2ccc(Cl)cc2)c2nc(N)c(C#N)c(-c3ccc(O)c(O)c3)c12 yielded a viability of 68.5%. With Cc1nn(-c2ccccc2)c2nc3[nH]c(=O)[nH]c(=O)c3c(-c3ccc4c(c3)OCO4)c12 the viability was 72.3%. Work on COc1cc(-c2ccnc3c2c(C)nn3-c2cccc(F)c2)ccc1O yielded a viability of 122%. In the case of COc1ccc(-c2ccnc3c2c(C)nn3-c2ccc(F)cc2)cc1OC, the viability is reported as 93.4%. For COc1cc(-c2c(C#N)c(N)nc3c2c(C)nn3-c2ccc(C)c(C)c2)ccc1O, the viability was 99.3%. Work on COc1cc(-c2c(C#N)c(=O)[nH]c3c2c(C)nn3-c2ccccc2)ccc1O yielded a viability of 85.2%. With CCOC(=O)c1cnc2c(c(C)nn2-c2ccc(F)cc2)c1-c1ccc(O)c(OC)c1 the viability was 54.9%. Work on COc1cc(-c2ccnc3c2c(C)nn3-c2ccc(F)cc2)ccc1O yielded a viability of 65%. With COc1ccc(-n2nc(C)c3c(-c4ccc(O)c(OC)c4)ccnc32)cc1 the viability was 108%. COc1cc(-c2c3c(C)nn(-c4ccccc4)c3nc3[nH]c(=O)[nH]c(=O)c23)ccc1O gave a viability of 101%. For COc1ccc(-c2c3c(C)nn(-c4ccccc4)c3nc3[nH]c(=O)[nH]c(=O)c23)cc1OC, the viability was 83.5%. COc1cc(-c2c(C#N)c(N)nc3c2c(C)nn3-c2ccc(Cl)cc2)cc(OC)c1OC showed a viability of 92.1%. Compound COc1ccc(-c2c(C#N)c(N)nc3c2c(C)nn3-c2ccc(C)cc2)cc1OC has a viability of 103%. Cc1nn(-c2ccc(F)cc2)c2nc(N)c(C#N)c(-c3ccc(O)c(O)c3)c12 gave a viability of 86%. Work on COc1cc(-c2c(C#N)c(N)nc3c2c(C)nn3-c2ccc(C)c(C)c2)cc(OC)c1OC yielded a viability of 90.8%. In the case of COc1cccc(-c2ccnc3c2c(C)nn3-c2ccc(F)cc2)c1, the viability is reported as 4.7% (active). Work on COc1cccc(-n2nc(C)c3c(-c4ccc(O)c(OC)c4)ccnc32)c1 yielded a viability of 124%. Cc1ccc(-n2nc(C)c3c(-c4ccc(O)c(O)c4)c(C#N)c(N)nc32)cc1 showed a viability of 94.7%. COc1cc(-c2ccnc3c2c(C)nn3-c2cccc(C(F)(F)F)c2)ccc1O gave a viability of 114%. Work on COc1ccc(-c2c3c(C)nn(-c4ccccc4)c3nc3[nH]c(=O)[nH]c(=O)c23)cc1O yielded a viability of 102%. Work on COc1cc(-c2c3c(C)nn(-c4ccccc4)c3nc3[nH]c(=O)[nH]c(=O)c23)cc(OC)c1O yielded a viability of 98.6%. Compound COc1cc(-c2c(C#N)c(N)nc3c2c(C)nn3-c2ccc(F)cc2)cc(OC)c1OC has a viability of 90.7%. COc1ccc(-c2c(C#N)c(N)nc3c2c(C)nn3-c2ccccc2)cc1OC gave a viability of 101%. Work on COc1cc(-c2c(C#N)c(=O)[nH]c3c2c(C)nn3-c2ccccc2)cc(OC)c1OC yielded a viability of 97.8%. With Cc1nn(-c2ccccc2)c2nc(N)c(C#N)c(-c3ccc(O)c(O)c3)c12 the viability was 105%. COc1ccc(-c2ccnc3c2c(C)nn3-c2ccc(F)cc2)cc1 gave a viability of 114%. COc1cc(-c2c(C#N)c(N)nc3c2c(C)nn3-c2ccccc2)ccc1O gave a viability of 101%. Compound COc1ccc(-c2c(C#N)c(N)nc3c2c(C)nn3-c2ccc(Cl)cc2)cc1OC has a viability of 103%. In the case of COc1cc(-c2c(C#N)c(N)nc3c2c(C)nn3-c2ccc(C)cc2)ccc1O, the viability is reported as 94%. COc1cc(-c2c(C#N)c(N)nc3c2c(C)nn3-c2ccc(F)cc2)ccc1O showed a viability of 88%. Work on COc1cc(-c2c(C#N)c(N)nc3c2c(C)nn3-c2ccc(C)cc2)cc(OC)c1OC yielded a viability of 99.9%. Work on COc1ccc(-c2c(C#N)c(N)nc3c2c(C)nn3-c2ccc(F)cc2)cc1OC yielded a viability of 101%.
